The panel holds about 83,000 compounds, 20% with a hit somewhere; the sample as a whole holds those more often.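 Note: values are percent growth. 100 is the growth of untreated cells, values between 100 and 0 indicate rising inhibition; between -100 and 0 indicates cell death.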 Values without a mark were called inactive. Calls of active or inactive are those of the source. How the source made its calls: active means growth percent below 10; inactive means the rest.
Test system: MDA-MB-468 breast
Test: NCI-60 one-dose screen, 48 h (100 = growth as untreated, 0 = no growth, -100 = all killed)

Structure (SMILES)	growth (1 µM)	growth (10 µM)	growth (30 µM)	growth (100 µM)
CNC(=O)c1cc(Oc2ccc(CC(=O)Nc3cc(C(C)(C)C)nn3C)cc2)ccn1	28.7%	2.05% (active)	19.7%	
O=C(Nc1c(Cl)cccc1Cl)Oc1cccc2cccnc12		19.5%		-0.346% (active)
CCc1ccccc1-n1c(N)c(C#N)c(-c2ccc(OC)c(OC)c2)c(C#N)c1=O		107%		47.4%
